In all, about 110,000 compounds were measured (“z-score”: median about -0.1, highest 2% from about 2 on). The list comes from a sample in which the highest values are over-represented; it also holds similar structures and randomly drawn compounds. Active and inactive are the calls of the source.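 How the source made its calls: active means z-score in the third read window above 3 or below -3; inactive means the rest.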
Target: Metabotropic glutamate receptor 8 (Rattus norvegicus) (UniProt P70579)
Experiment: rat mGluR8 modulators via GIRK flux, primary screen, cell-based, thallium flux, HTS (AID 488969)
Settings: HEK293 rat mGluR8, GIRK (G protein-gated inwardly rectifying potassium channel) thallium flux, FluoZin2; at 10 µM; stronger effect = higher value; submaximal glutamate (EC20) added with thallium

Chain of Metabotropic glutamate receptor 8 (Rattus norvegicus) (P70579 whole entry, looked up): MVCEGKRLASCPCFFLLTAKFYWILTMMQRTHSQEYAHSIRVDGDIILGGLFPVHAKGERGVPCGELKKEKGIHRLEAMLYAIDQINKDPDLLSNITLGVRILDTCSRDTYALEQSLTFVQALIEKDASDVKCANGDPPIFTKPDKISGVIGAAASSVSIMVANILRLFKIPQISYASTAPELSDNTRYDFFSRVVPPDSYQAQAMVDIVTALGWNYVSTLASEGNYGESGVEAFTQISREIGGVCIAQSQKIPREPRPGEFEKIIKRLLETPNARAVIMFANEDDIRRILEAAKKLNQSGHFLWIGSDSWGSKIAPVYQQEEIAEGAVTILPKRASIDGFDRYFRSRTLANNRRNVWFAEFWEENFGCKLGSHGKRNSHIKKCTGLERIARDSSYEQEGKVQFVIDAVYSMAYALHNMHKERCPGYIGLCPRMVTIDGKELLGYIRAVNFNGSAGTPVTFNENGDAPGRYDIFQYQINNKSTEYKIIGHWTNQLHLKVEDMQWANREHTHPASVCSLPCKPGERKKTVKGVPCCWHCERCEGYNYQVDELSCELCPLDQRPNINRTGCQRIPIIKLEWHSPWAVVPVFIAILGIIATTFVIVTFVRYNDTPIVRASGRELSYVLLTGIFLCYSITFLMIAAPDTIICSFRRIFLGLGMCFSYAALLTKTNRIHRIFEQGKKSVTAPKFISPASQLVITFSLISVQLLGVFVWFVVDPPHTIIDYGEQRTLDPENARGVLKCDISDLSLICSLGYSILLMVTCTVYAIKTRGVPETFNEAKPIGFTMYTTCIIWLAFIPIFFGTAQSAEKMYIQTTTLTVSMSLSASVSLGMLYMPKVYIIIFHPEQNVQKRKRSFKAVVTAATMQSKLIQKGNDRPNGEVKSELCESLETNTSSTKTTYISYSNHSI

Question: How did the z-score turn out when `CC(C)(C)NC(=O)COC(=O)/C=C/c1ccc(F)cc1` was run?
Answer: -0.0768

Question: Which z-score does the source give for `CCOC(=O)Nc1nc(C)c(C(=O)N(C)C)s1` here?
Answer: -0.0609

Question: How did the z-score turn out when `CSc1nc(C)cc(C)c1S(=O)(=O)c1ccccc1C` was run?
Answer: -0.374

Question: Which z-score does the source give for `CCCCC(=O)Nc1ccc(Br)cc1C(=O)O` here?
Answer: -0.24

Question: For `CCOc1ccc(NS(=O)(=O)c2ccc3c(c2)CCN3C(=O)C2CCC2)cc1`, which z-score is on record?
Answer: -0.102

Question: With `CCCOc1ccc(N2C(=O)CC(N3CCN(c4ccccc4OC)CC3)C2=O)cc1` (stereo not drawn) as the compound, how does the z-score read?
Answer: -0.446

Question: Which z-score does the source give for `Nc1c(CO)nnn1-c1ccccc1` here?
Answer: -0.379

Question: `Cc1ccc(S(=O)(=O)NCCCNS(C)(=O)=O)cc1` was tested. Which z-score did it give?
Answer: 0.0948

Question: For `O=S(=O)(NCC1CCCO1)c1ccc(S(=O)(=O)N2CCc3ccccc3C2)cc1` (stereo not drawn), which z-score is on record?
Answer: 0.1

Question: `Cc1ccccc1OCC(O)Cn1nnc2ccccc21` (stereo not drawn) was tested. Which z-score did it give?
Answer: -0.244

Question: Which z-score does the source give for `CC(C)C(=O)NC(=S)NCC(=O)c1ccccc1` here?
Answer: -0.37

Question: Which z-score does the source give for `CNC(=O)N1CCN(C(=O)NC)CC1` here?
Answer: -0.168

Question: With `CCOC(=O)C1=C(NC(=S)NC(=O)c2ccccc2)c2ccccc2CC1(C)C` as the compound, how does the z-score read?
Answer: 5.58 (active)

Question: How did the z-score turn out when `O=C(CSc1nnc(-c2ccccn2)n1Cc1ccco1)c1ccccc1` was run?
Answer: 1.88

Question: Which z-score does the source give for `CC1(C)Cc2nc(NCCN3CCOCC3)c(C#N)cc2CO1` here?
Answer: 7.19 (active)

Question: `C=C(C)C1CC=C(C)/C(=N/NC(=O)COc2cccc(C)c2)C1` (stereo not drawn) was tested. Which z-score did it give?
Answer: 8.9 (active)

Question: With `CCc1ccc(-n2cc(-c3ccc([N+](=O)[O-])cc3)[nH]c2=S)cc1` as the compound, how does the z-score read?
Answer: 0.69

Question: For `CCOc1ccc(Cc2c(Cl)nc(SC)nc2N(C)C)cc1`, which z-score is on record?
Answer: -0.458

Question: `CCn1c(=N)c(C(N)=O)cc2c(=O)n3cccc(C)c3nc21` was tested. Which z-score did it give?
Answer: -1.13

Question: `Oc1c(/C=N/c2ncn[nH]2)ccc2ccccc12` was tested. Which z-score did it give?
Answer: 0.0888

Question: `COc1cc(SC#N)ccc1N=Cc1c(C)[nH]n(-c2ccc(C)cc2C)c1=O` was tested. Which z-score did it give?
Answer: -0.204

Question: `COc1ccc(S(=O)(=O)N[C@@H](Cc2ccc(Cl)cc2)C(=O)N2CC[C@@]3(O)CCCC[C@H]3C2)cc1` was tested. Which z-score did it give?
Answer: -0.0964

Question: Which z-score does the source give for `C/C(=N\OCC(=O)Nc1ccc(F)c(F)c1F)c1cc2ccccc2o1` here?
Answer: -1.92

Question: `Nc1ncn(C23CC4CC(CC(C4)C2)C3)n1` was tested. Which z-score did it give?
Answer: -0.106

Question: Which z-score does the source give for `COc1cccc(NC(=O)c2ccc(-n3cccn3)nc2)c1` here?
Answer: 0.109

Question: For `CC(=O)NC(=S)Nc1ccc(NC(=O)COc2ccc(Cl)cc2Cl)cc1`, which z-score is on record?
Answer: -0.0173

Question: `O=c1c2c(nc3c(-c4ccccc4)c[nH]n13)CCC2` was tested. Which z-score did it give?
Answer: -0.819

Question: Which z-score does the source give for `O=C(CSC(=S)N1CCOCC1)Nc1nc(=O)c2ccccc2s1` here?
Answer: 0.0572

Question: `ClCc1nnc(-c2ccccc2)o1` was tested. Which z-score did it give?
Answer: -0.143

Question: Which z-score does the source give for `C/C(=N\NC(=O)c1c(Cl)c(C)nn1C)c1ccc(NC(=O)COc2ccc(Cl)cc2C)cc1` here?
Answer: 0.132

Question: `O=S(=O)(c1ccc(-c2nnc(SCc3nnc(-c4ccccc4)o3)o2)cc1)N1CCCC1` was tested. Which z-score did it give?
Answer: 3.72 (active)

Question: `Cc1cc(C)n(CC(O)CN(c2ccccc2)S(=O)(=O)c2ccccc2)n1` (stereo not drawn) was tested. Which z-score did it give?
Answer: -0.261

Question: With `CS(=O)(=O)c1ccc2nc(NC(=O)C3COc4ccccc4O3)sc2c1` (stereo not drawn) as the compound, how does the z-score read?
Answer: 0.303

Question: For `O=C(Nc1ccc2c(c1)OCCO2)C1CCN(c2cnccn2)CC1`, which z-score is on record?
Answer: 2.51

Question: Which z-score does the source give for `CC(=O)c1ccc(Cc2ncc(C(F)(F)F)cc2Cl)s1` here?
Answer: -0.823

Question: `Cc1cccc(C(C)(C)C)c1OCCOCCN1CCCC1` was tested. Which z-score did it give?
Answer: 0.391

Question: For `CCOc1c2ccc(C(=O)NCCc3ccc(C)cc3)cc2nn1CC`, which z-score is on record?
Answer: -0.287

Question: How did the z-score turn out when `CCCCn1c(=S)[nH]c2c(oc3ccc(Cl)cc32)c1=O` was run?
Answer: 13.1 (active)

Question: `Cc1ccc(OCCN2CCN(CC(O)Cn3c4ccccc4c4ccccc43)CC2)cc1` (stereo not drawn) was tested. Which z-score did it give?
Answer: 0.113

Question: How did the z-score turn out when `O=C1CC(c2ccncc2)c2cc3c(cc2N1)OCCO3` (stereo not drawn) was run?
Answer: 7.59 (active)

Question: With `CN(CCC#N)C(=S)Nc1ccc(Oc2ccccc2)cc1` as the compound, how does the z-score read?
Answer: -0.139

Question: Which z-score does the source give for `O=C(Nc1cccnc1)c1cccs1` here?
Answer: -0.52

Question: For `Cc1ccc(-n2nnnc2SCC(=O)NCCC2=CCCCC2)c(C)c1`, which z-score is on record?
Answer: 0.08

Question: With `Cc1ccc(C(=O)OCC(=O)N2CC(=O)Nc3ccccc32)s1` as the compound, how does the z-score read?
Answer: 0.331

Question: How did the z-score turn out when `C/C(=N\NC(=O)c1ccncc1)C12CC3CC(CC(C3)C1)C2` was run?
Answer: -0.319

Question: How did the z-score turn out when `CNc1nc(OCC(F)(F)F)nc(N2CCOCC2)n1` was run?
Answer: -0.112

Question: For `COc1ccc2cc3cc(C(=O)Nc4cc(OC)c(OC)c(OC)c4)oc3nc2c1`, which z-score is on record?
Answer: -0.255

Question: How did the z-score turn out when `CCCNc1nc(N2CCOCC2)nc(N2CCOCC2)n1` was run?
Answer: -0.0765

Question: How did the z-score turn out when `CCCOC(=O)c1ccc(NC(=O)c2ccoc2C)cc1` was run?
Answer: 2.24

Question: `O=c1/c(=C\c2cccnc2)sc2nc3ccccc3n12` was tested. Which z-score did it give?
Answer: -0.0361

Question: Which z-score does the source give for `CC(C)CCNC(=O)c1ccc(CSCc2cccc(F)c2)o1` here?
Answer: -3.86 (active)

Question: How did the z-score turn out when `CCOC(=O)c1ccc(NC(=S)NC(=O)COc2ccccc2)cc1` was run?
Answer: 3.05 (active)

Question: With `CCc1ccc(OCC(O)CN2CCC(CN3C(=O)c4cccc5cccc(c45)C3=O)CC2)cc1` (stereo not drawn) as the compound, how does the z-score read?
Answer: -0.57

Question: Which z-score does the source give for `Cc1ccc(N=Nc2c(C)[nH][nH]c2=O)c(C)c1` here?
Answer: 0.772

Question: Which z-score does the source give for `CCOC(=O)c1nn(-c2ccc(OCC)cc2)c(C)c1C(C)=O` here?
Answer: 0.0801

Question: For `OCc1cc(CO)c(O)c(CCc2ccccc2)n1`, which z-score is on record?
Answer: 0.171

Question: `COc1ccc(O)c(/C=N\NC(=O)CCn2nnc3ccccc32)c1` was tested. Which z-score did it give?
Answer: -0.125

Question: `O=C(COc1cccc(Cl)c1)NNC(=S)Nc1ccccc1` was tested. Which z-score did it give?
Answer: 0.593

Question: With `O=C(CCn1nc(-c2ccccc2)ccc1=O)N1CCOCC1` as the compound, how does the z-score read?
Answer: 0.676

Question: `Cc1ccc(NC(=S)N2CCN(Cc3ccc4c(c3)OCO4)CC2)c(C)c1` was tested. Which z-score did it give?
Answer: -0.407

Question: How did the z-score turn out when `CC(C)(C)c1ccc(-c2n[nH]c(=S)n2C2CCCC2)cc1` was run?
Answer: 4.4 (active)

Question: Which z-score does the source give for `Cc1ccc(-c2nn(CCC#N)cc2C=C(C#N)C#N)cc1` here?
Answer: 0.287

Question: For `O=C(O)C1CC(=O)n2c(nc3ccccc32)S1` (stereo not drawn), which z-score is on record?
Answer: 0.555

Question: `Cc1ccc(C(=O)CC(=O)COc2ccc(Cl)cc2)cc1` was tested. Which z-score did it give?
Answer: 5.07 (active)

Question: `CC(NC(=O)c1ccccc1NC(=O)CSc1nnnn1C)c1ccccc1` (stereo not drawn) was tested. Which z-score did it give?
Answer: 2.05

Question: How did the z-score turn out when `Nc1ccccc1C(=O)NNc1ncc(C(F)(F)F)cc1Cl` was run?
Answer: 0.251

Question: `CC(C)Oc1ccc(Cc2cnc(N)nc2N)cc1` was tested. Which z-score did it give?
Answer: 1.03

Question: `COc1cc2c(cc1NCc1ccccn1)oc1ccccc12` was tested. Which z-score did it give?
Answer: -0.0883

From PubChem BioAssay AID488969 (Vanderbilt High Throughput Screening Facility, 2010)
